Assay results from PubChem BioAssay (NCATS).
Inconclusive results are not listed. Entries that show only a call come without a potency. Activity calls are given as the source filed them. Calls follow the shape of the dose curve; as a rule, active = well fitted curve in the direction sought with a large enough effect; inconclusive = small, poorly fitted or top-dose-only effect, or another doubt; inactive = no such curve, though single readings can be large; an effect the other way counts as inactive or inconclusive.

How the values were obtained:
[1] = target: Calcium and integrin-binding protein 1 (Homo sapiens) (UniProt Q99828); test: Primary qHTS for Identification of Calcium Integrin Binding Protein 1 (CIB1) Competitor (AID 1508620); details: CIB1-GST / FITC-alphaIIb peptide fluorescence polarization; series mostly up to 57.7 µM;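 also: GST tagged CIB1 binding a fluorescein labelled alphaIIb integrin peptide tracer; top concentration of the series differs between compounds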
Chain of Calcium and integrin-binding protein 1 (Homo sapiens) (Q99828 whole entry, looked up): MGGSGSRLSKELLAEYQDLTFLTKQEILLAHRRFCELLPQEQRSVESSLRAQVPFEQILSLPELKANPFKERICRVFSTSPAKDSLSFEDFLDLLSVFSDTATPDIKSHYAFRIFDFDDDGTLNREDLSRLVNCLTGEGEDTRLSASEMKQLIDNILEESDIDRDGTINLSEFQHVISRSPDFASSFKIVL
In short: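 CIB1-GST (1 uM final) and compound incubated 15 min at room temperature before adding FITC-alphaIIb peptide tracer (100 nM final). Competition for binding read by fluorescence polarization (ex 480, em 540) after another 15 min at room temperature.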

[2] = qHTS to identify inhibitors of the type 1 interferon - major histocompatibility complex class I in skeletal muscle: primary screen against the NCATS Mechanism Interrogation Plate v5.0 (MIPE) Libary (AID 1347411); details: iHSKM cells + IFN-b, HiBiT-tagged MHC-I luminescence, 24 h; series mostly up to 45.8 µM; also: nearly all actives have a fitted effect of over 65% in size; also: potency is read from the fitted curve at half-maximal effect
In short: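 Luminescence from CRISPR HiBit-tagged endogenous HLA-B in human myoblasts reported MHC class I level after 24 h of IFN-beta (4 ng/ml) plus compound. Compounds ran as 11-point 1:3 series, top 46 uM final.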

Which outcome [1] does the source give for `CCCS(=O)(=O)Nc1ccc(F)c(C(=O)c2c[nH]c3ncc(Cl)cc23)c1F` here?
The outcome was “inactive”.

Which Potency [2] does the source give for `CN(C)C(=O)c1ccc(S(=O)(=O)c2ccc(NC(=O)[C@@](C)(O)C(F)(F)F)c(Cl)c2)cc1` here?
The Potency was “inactive”.

What about the outcome [1] of the same molecule?
The outcome was “inactive”.

With `Cn1cc(-c2ccc3nnc(C(F)(F)c4ccc5ncccc5c4)n3n2)cn1` as the molecule, how does the Potency [2] read?
The Potency was “inactive”.

And the outcome [1]?
Its outcome is “inactive”.

Which results are given for `COc1ccc(COc2cc3oc(=O)c4cc(C(C)O)ccc4c3cc2OC)cc1` (stereo unspecified)?
Potency [2]: inactive; outcome [1]: inactive

What does the source list for `Cc1cc(-c2ccc(CC(=O)Nc3ccc(-c4cccnc4)cc3)cc2)ccn1`?
Potency [2]: inactive; outcome [1]: inactive

For `Cc1n[nH]c(C)c1Cc1sc2c(c1C(=O)N1C[C@H](O)CO1)c(=O)n(C)c(=O)n2CC(C)C`, which Potency [2] is on record?
Its Potency is “inactive”.

And the outcome [1]?
Its outcome is “inactive”.

For `CCN(c1ccccc1)c1cc(NC)[n+](C)c(C)n1`, which Potency [2] is on record?
Its Potency is “inactive”.

And the outcome [1]?
The outcome was “inactive”.

With `COc1cc(Oc2ccnc3cc(OC)c(OC)cc23)ccc1NC(=O)NC(C)c1nccs1` (stereo unspecified) as the molecule, how does the Potency [2] read?
The Potency was “inactive”.

What about the outcome [1] of the same molecule?
The outcome was “inactive”.

For `CCn1c(-c2nonc2N)nc2cnc(Oc3cccc(NC(=O)c4ccc(OCCN5CCOCC5)cc4)c3)cc21`, which outcome [1] is on record?
Its outcome is “inactive”.

For `NC(=O)c1ccc(-c2nc(-c3ccc4c(c3)OCO4)c(-c3ccccn3)[nH]2)cc1`, which Potency [2] is on record?
The Potency was “inactive”.

And the outcome [1]?
The outcome was “inactive”.

Which results are given for `Cc1cc(Nc2nc(N[C@@H](C)c3ncc(F)cn3)ncc2Cl)n[nH]1`?
Potency [2]: 1.04 µM (active); outcome [1]: inactive

What does the source list for `COc1c(Cl)cc2c([nH]c3cnccc32)c1NC(=O)c1cccnc1C`?
Potency [2]: 26.2 µM (active); outcome [1]: inactive

With `NC(=O)c1ccc(-c2nc(-c3ccc4c(c3)OCCO4)c(-c3ccccn3)[nH]2)cc1` as the molecule, how does the Potency [2] read?
The Potency was “inactive”.

And the outcome [1]?
Its outcome is “inactive”.

For `Cn1c(=O)c(F)c(Nc2ccc(I)cc2F)c2c(=O)n(C[C@@H](O)CO)cnc21`, which Potency [2] is on record?
Its Potency is “inactive”.

What about the outcome [1] of the same molecule?
Its outcome is “inactive”.
